Compound activity from PubChem BioAssay.
Env fusion inh = inhibitors of HIV Env-mediated cell fusion; HeLa-JRFL Env/CEM21 cell fusion, luciferase; inhibition, % at 12.3 µM; 360,000 compounds, 1.1% hits;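 active = mean replicate inhibition score of at least 50 and every replicate individually at or above 50; inconclusive = only one of the two criteria met; inactive = mean below 50 and not all replicates reaching 50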;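 note: 0% = plate neutral controls and 100% = maraviroc near 300 nM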
EWS-Fli inh = inhibitors of EWS/Fli oncoprotein transcriptional activity; A673 NR0B1-luciferase reporter, viability-normalised; inhibition, % at 12.6 µM; 350,000 compounds, 0.67% hits;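 active = mean inhibition of at least 50% after viability correction, with every replicate also passing that limit; inconclusive = mean reaches 50% but only one of two replicates passes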;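 note: firefly luciferase signal divided by Alamar Blue viability fluorescence both relative to DMSO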
F508del corr = CFTR F508del correction in bronchial cells | AID 720511 | 350,000 compounds, 0.36% hits | CFBE cells, YFP halide quenching; stimulated with forskolin plus potentiator P3; % fluorescence drop versus neutral controls | activity (quench increase), % at 7.58 µM;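 active = mean added fluorescence quench of at least 8% versus neutral control, with both replicates also reaching 8%; inconclusive = only one of the mean or replicate conditions met; inactive = mean below 8% and not both replicates reaching 8%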;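 note: cells transiently co-express mutant CFTR-F508del with the halide-sensitive YFP; corrector assay measuring rescue of mutant channel to the surface after 24 h compound exposure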
PAX8 reporter = lowers PAX8-driven luciferase in RMG-I cells; RMG-I TPO-luciferase reporter, SteadyGlo, 24 h; inhibition, % at 12.6 µM; 360,000 compounds, 1.2% hits;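 active = mean replicate inhibition at least 60% with every replicate also reaching 60%; inconclusive = only one of the two criteria is met; inactive = mean below 60% and not all replicates reaching 60%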;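 note: luciferase light reporting Pax8 driven TPO promoter activity; plate controls were median of neutral control wells for no effect and mitoxantrone controls for full effect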
GAA850 FXN act = activators of GAA850 frataxin (FXN) promoter; HEK293 lucGAA850 FXN promoter luciferase reporter, 24 h; percent of 10 µM SAHA response; activation, % at 6 µM; 360,000 compounds, 0.56% hits;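 active = activation above the average of all compounds screened plus 3 SD, cutoff fixed separately per campaign, cut at about 7.5% in these data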;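 note: 0% = DMSO wells and 100% = 10 µM SAHA wells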
Numbers without * were called inactive; ? = inconclusive; . = no result given; [ ] = another dose, or the depositor's remark. The list is not random: actives were taken first. Their share in the collection is about 2.5%.

SMILES	Env fusion inh	EWS-Fli inh	F508del corr	PAX8 reporter	GAA850 FXN act
CCCNC(=O)Nc1ccc2c(c1)OC[C@H](C)N(Cc1ccc(-c3ccccn3)cc1)C[C@@H](C)[C@@H](OC)CN(C)C2=O	.	24	2	100*	.
C[C@H]1CN([C@@H](C)CO)C(=O)c2cccc(NS(=O)(=O)c3cccs3)c2O[C@H]1CN(C)CC1CCCCC1	8[16.7 µM]	-11	0	-10	.
Cc1onc(-c2c(F)cccc2Cl)c1C(=O)OCC(=O)NC(N)=O	-5	7	0	-3	1
O=C1CC(Sc2nnc(-c3ccccc3)o2)C(=O)N1c1ccccc1 (stereo not drawn)	-48	.	.	72*	1
C[C@H](CO)N1C[C@H](C)[C@@H](CN(C)C)Oc2ccc(NC(=O)c3ccncc3)cc2CC1=O	.	-4	0	14	.
C[C@@H]1CCCCO[C@@H](CN(C)S(=O)(=O)c2cccs2)[C@H](C)CN([C@@H](C)CO)C(=O)c2cc(NS(=O)(=O)c3ccc(Cl)cc3)ccc2O1	11[16.7 µM]	-2	1	70*	.
Cc1ccccc1S(=O)(=O)N1C[C@H]2[C@H]3C(=O)N(C4CCCCC4)C(=O)[C@H]3CC(=O)[C@H]2[C@@H]1c1ccc(Cl)cc1	132*	-5	3	4	.
CN(C)CCCNc1c2ccccc2nc2ccccc12	-84	48	18*	10	0
OC(c1ccccc1)(c1ccccc1)C1CCN(CCCOc2cc(F)cc(F)c2)CC1	24	9	2	-2	.
CC(=O)Nc1ccc(S(=O)(=O)Nc2ccc(Cl)cn2)cc1	-34	-2	4	-5	1
CCn1c(-c2ccc(Cl)cc2)n[nH]c1=S	61*	.	.	.	-3
CCCCOc1ccc(S(=O)(=O)Nc2cccnc2)cc1	69*	.	.	.	0
Cn1cnc(S(=O)(=O)N2CC[C@@H]3[C@H](CO)Nc4ccc(C#Cc5ccccc5F)cc4[C@@H]32)c1	.	-15	-1	16	.
Cc1ccc(S(=O)(=O)Nc2ccc3c(c2)C(=O)N([C@@H](C)CO)C[C@H](C)[C@H](CN(C)S(=O)(=O)c2cn(C)cn2)O3)cc1	3[16.7 µM]	-2	0	11	.
O=C1C=C(c2c(O)ccc3ccccc23)c2ccccc2C1=O	13	57*	-3	83*	-8
O=C(CCCl)Nc1nc2c(s1)CCc1ccccc1-2	21	8	8.8*	43	-3
CCOc1ccc(CCNC(=O)CSc2nn(-c3ccc(C)c(Cl)c3)c(=S)s2)cc1OCC	.	19	2	81*	3
C[C@H]1CN([C@@H](C)CO)S(=O)(=O)c2ccc(/C=C/c3ccccc3)cc2O[C@@H]1CN(C)Cc1cccnc1	13[16.7 µM]	20	-1	86*	.
CCOC(=O)c1oc2ccc(S(=O)(=O)n3nc(-c4ccccc4)cc3N)cc2c1C	26	16	8.2*	21	0
O=C(NCCCN1CCOCC1)c1ccc(CNS(=O)(=O)c2ccc(Br)cc2)cc1	.	5	2	132*	-1
Cc1noc(C)c1S(=O)(=O)N(C)C[C@@H]1Oc2ccc(N(C)C)cc2CC(=O)N([C@H](C)CO)C[C@H]1C	2[16.7 µM]	6	5	-9	.
COc1ccc(C(=S)N2CCN(c3cccc(Cl)c3)CC2)c(OC)c1	-77	56*	?	35	-4
C[C@@H]1CCCCO[C@H](CN(C)C(=O)Cc2ccccc2)[C@H](C)CN([C@H](C)CO)C(=O)c2cc(NS(=O)(=O)c3ccc(Cl)cc3)ccc2O1	-5[16.7 µM]	10	2	44	.
O=C(NC1CCCCC1)C(c1ccccc1F)n1c(=O)c(-c2ccco2)nc2ccccc21 (stereo not drawn)	59*	-7	-2	19	.
COc1cc(/C=N/Nc2nc(Nc3ccccc3)nc(-n3nc(C)cc3C)n2)cc(OC)c1OC	2	2	0	80*	-5
SMILES	Env fusion inh	EWS-Fli inh	F508del corr	PAX8 reporter	GAA850 FXN act
O=C1C(=Cc2ccc(Cl)cc2)CCc2ccccc21	4	-13	0	-87	.
CCOC(=O)c1ccc(-c2c(-c3cc(OC)c(OC)c(OC)c3)noc2C)cc1F	-84	3	16*	30	-1
C[C@H](NC(=O)C[C@H]1C=C[C@H](NC(=O)C2CCC2)[C@@H](CO)O1)c1ccccc1	-15[16.7 µM]	-3	-5	4	.
COc1ccc(CCC(=O)N2CCN(S(=O)(=O)c3ccc4ccccc4c3)CC2)cc1	.	.	.	.	0
O=C(Nc1ccc(Cl)c(Cl)c1)N[C@@H]1CC[C@@H](CCn2cc(C3CCCCC3)nn2)O[C@H]1CO	-5[16.7 µM]	-3	-1	-2	.
CCCNC(=O)C[C@H]1CC[C@@H]2[C@@H](COc3ccc(NC(=O)c4ccc5c(c4)OCO5)cc3C(=O)N2C)O1	12[16.7 µM]	-20	2	-18	.
O=C(NC[C@H]1CC[C@H]2[C@H](CN2Cc2ccc(Oc3ccccc3)cc2)O1)C1CCOCC1	0[16.7 µM]	17	3	13	.
COc1ccc(Cn2nnnc2C(c2cc3cccc(C)c3[nH]c2=O)N2CCOCC2)cc1 (stereo not drawn)	86*	.	.	.	1
Cc1cccc(C(=O)N(c2ccccn2)C(C)c2ccco2)c1 (stereo not drawn)	-2	13	-1	-24	2
COC1=CC(=O)C=C(OC)C1=O	-41	63*	0	78*	-15
Cc1cc(Br)c(OCc2ccc(C(=O)N/N=C/c3ccc[nH]3)cc2)c(Br)c1	91*	58*	-5	95*	-5
CC1(Cc2ccccc2OC(F)(F)F)C(=O)Nc2ccc(S(=O)(=O)NC3CCCCC3)cc21 (stereo not drawn)	55	6	0	8	6
COc1ccc(S(=O)(=O)Nc2ccc3c(c2)C(=O)N([C@H](C)CO)C[C@@H](C)[C@H](CN(C)C(=O)C2CCCCC2)OCCCC[C@@H](C)O3)cc1	-14[16.7 µM]	11	-2	33	.
CN(CC(=O)Nc1cccc(F)c1)C(=O)CCCc1cccs1	.	-7	-5	97*	0
C[C@H](CO)N1C[C@H](C)[C@@H](CN(C)Cc2ccc(C(F)(F)F)cc2)Oc2ccc(NS(=O)(=O)c3ccc(Cl)cc3)cc2CC1=O	69*[16.7 µM]	40	5	102*	.
CCC(C(=O)OCC(=O)c1c(N)n(CC(C)C)c(=O)n(C)c1=O)c1ccccc1 (stereo not drawn)	60*	26	1	17	-3
